PubChem BioAssay (NCATS)
Results filed as inconclusive are left out. Active and inactive are the calls of the source. The call rests on the fitted dose curve; in most records, active means well fitted cell-killing curve with a large enough effect; inconclusive means small, poorly fitted or top-dose-only effect; inactive means flat fitted curve, though single readings scatter.

Experiments:
[1] = Cell Viability - LYMP2-011 (AID 969); further: nearly all actives have a fitted effect of over 60% in size
Outline: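 Cytotoxicity qHTS with ATP content as read-out: lymphoblastoid cells (2500/well) exposed to compound for 24 h at 37 C, then luciferase luminescence measured. Concentration-response data fitted with the standard Hill equation to give AC50.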

[2] = Cell Viability - LYMP2-013 (AID 970); further: series mostly up to about 92 µM; nearly all actives have a fitted effect of over 55% in size
Outline: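 qHTS cytotoxicity: ATP-dependent luminescence (CellTiter-Glo, 30 min room temperature) read after 24 h compound exposure at 37 C of 2500 LYMP2-013 lymphoblastoid cells per well. Concentration-response fitted with Hill equation to give AC50.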

[3] = Cell Viability - LYMP2-015 (AID 971); further: nearly all actives have a fitted effect of over 55% in size
Outline: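 Cytotoxicity readout: decrease in intracellular ATP (CellTiter-Glo luminescence) in 2500 LYMP2-015 lymphoblastoid cells/well after 24 h compound exposure at 37 C. Concentration-response data fitted with the standard Hill equation to give AC50.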

[4] = Cell Viability - LYMP2-017 (AID 972); further: series mostly up to about 92 µM; nearly all actives have a fitted effect of over 55% in size
Outline: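 CellTiter-Glo luminescence (cellular ATP, 30 min RT) measured cytotoxicity after 24 hr compound treatment at 37 C. Cells were a human lymphoblastoid line, LYMP2-017, plated at 2500/well and incubated 5 hr first; concentration-response fitted with Hill equation for AC50.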

[5] = Cell Viability - LYMP2-019 (AID 973); further: nearly all actives have a fitted effect of over 55% in size
Outline: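 AC50 values come from Hill-equation fits of luminescent intracellular ATP (CellTiter-Glo, 30 min, room temperature) following 24 h compound exposure at 37 C. Cells: LYMP2-019 lymphoblastoid line, 2500 per well, in complete culture medium.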

[6] = Cell Viability - LYMP2-021 (AID 974); further: nearly all actives have a fitted effect of over 55% in size
Outline: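 AC50 values come from Hill-equation fits to CellTiter-Glo luminescence (ATP content), read after 24 hour compound exposure at 37 C of 2500 LYMP2-021 lymphoblastoid cells/well; tetraoctylammonium bromide as positive control.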

[7] = Cell Viability - LYMP2-023 (AID 975)
Outline: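 Intracellular ATP, read by CellTiter-Glo luminescence, reports viability after 24 hr compound exposure at 37 C. 2500 lymphoblastoid cells/well (LYMP2-023) seeded 5 hr beforehand; Hill fits give AC50; positive control tetraoctylammonium bromide.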

[8] = Cell Viability - LYMP2-025 (AID 976); further: series mostly up to about 92 µM
Outline: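 Cytotoxicity read as loss of intracellular ATP (luciferase luminescence) after 24 h compound treatment at 37 C. Uses LYMP2-025 lymphoblastoid cells in 1536-well format; Hill-equation modelling gives AC50; tetraoctylammonium bromide as positive control.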

[9] = Cell Viability - LYMP2-002 (AID 977); further: series mostly up to about 92 µM
Outline: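 In this qHTS viability screen, 2500 human lymphoblastoid cells per well receive compound for 24 hr at 37 C, and luciferase-based ATP luminescence gives the viability signal. Tetraoctylammonium bromide serves as positive control.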

[10] = Cell Viability - LYMP2-006 (AID 978); further: series mostly up to about 92 µM; nearly all actives have a fitted effect of over 60% in size
Outline: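 In this cytotoxicity screen, the human lymphoblastoid line grew in complete medium with test compounds for 24 hr at 37 C. Cellular ATP served as the viability signal.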

[11] = Cell Viability - LYMP2-007 (AID 979);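 further: cells exposed to compound for 24 h before reading; nearly all actives have a fitted effect of over 60% in size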
Outline: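 AC50 values come from Hill-equation fits of luminescent intracellular ATP (CellTiter-Glo, 30 min, room temperature) following 24 h compound exposure at 37 C. Cells: LYMP2-007 lymphoblastoid line, 2500 per well, in complete culture medium.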

[12] = Cell Viability - LYMP2-008 (AID 980); further: nearly all actives have a fitted effect of over 60% in size
Outline: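 Cytotoxicity determined from ATP-dependent luciferase luminescence (CellTiter-Glo) following 24 h compound exposure of human lymphoblastoid LYMP2-008 cells at 37 C. Concentration-response data fitted to the Hill equation to give AC50.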

[13] = Cell Viability - LYMP2-010 (AID 981); further: nearly all actives have a fitted effect of over 55% in size
Outline: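 CellTiter-Glo ATP luminescence measured cytotoxicity after 24 h compound exposure at 37 C. LYMP2-010 cells were seeded at 2500/well, with tetraoctylammonium bromide as control; concentration-response curves gave AC50 values by the Hill equation.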

[14] = Cell Viability - LYMP2-012 (AID 982)
[15] = Cell Viability - LYMP2-014 (AID 983); further: series mostly up to about 92 µM; nearly all actives have a fitted effect of over 50% in size
Outline: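 Intracellular ATP loss, read by luciferase luminescence, measures acute cytotoxicity after 24 h compound exposure of lymphoblastoid LYMP2-014 cells (2500/well, 37 C). Concentration-response data fitted to the Hill equation for AC50.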

[16] = Cell Viability - LYMP2-016 (AID 984); further: nearly all actives have a fitted effect of over 55% in size
Outline: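 Concentration-dependent ATP depletion measured in LYMP2-016 lymphoblastoid cells, 24 h, 37 C; luciferase-based luminescent detection; Hill-equation AC50.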

[17] = Cell Viability - LYMP2-018 (AID 985); further: nearly all actives have a fitted effect of over 50% in size
Outline: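 Viability read as CellTiter-Glo luminescence (cellular ATP) after 24 hr compound exposure at 37 C of 2500 LYMP2-018 lymphoblastoid cells/well, pre-plated 5 hr. Hill-equation modelling gave AC50.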

[18] = Cell Viability - LYMP2-020 (AID 986)
Outline: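 Cytotoxicity in qHTS format: luminescent ATP readout from CellTiter-Glo after 24 h compound exposure at 37 C in complete medium. LYMP2-020 lymphoblastoid cells were seeded at 2500/well; concentration-response data fitted to the Hill equation for AC50.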

[19] = Cell Viability - LYMP2-022 (AID 987); further: nearly all actives have a fitted effect of over 55% in size
Outline: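 Cytotoxicity read as decreased cellular ATP (CellTiter-Glo luminescence, 30 min room temperature) after 24 hours compound exposure of 2500 lymphoblastoid LYMP2-022 cells/well at 37 C. Concentration-response data fitted with standard Hill equation for AC50.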

[20] = Cell Viability - LYMP2-024 (AID 988); further: nearly all actives have a fitted effect of over 60% in size
Outline: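 Cytotoxicity was taken as a decrease in ATP (CellTiter-Glo luminescence) after 24 hr compound exposure at 37 C of LYMP2-024 lymphoblastoid cells, 2500 cells/well. Concentration-response data were fitted to the Hill equation to give AC50.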

Measured: outcome

Cc1cc(O)c2c(c1)C(=O)c1cccc(O)c1C2=O
inactive: all assays above
